Activity calls are given as the source filed them. Cut-off read from the data, not from the text of the source: active = log2 fold change growth below about -1.8; inactive = the rest.
assay: C. elegans growth inhibition, whole organism, log2 fold change (AID 1259336); details: anthelmintic screen, stronger effect = lower value;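 note: growth scored by imaging after five days at 20 °C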

log2 fold change growth, inactive:
Cc1ccc(-c2nc(CN(Cc3ccccn3)C(C)C)cs2)o1 0.617
NC(=O)c1cc(Br)ccc1OCCOc1ccccc1 0.186
COc1ccc(N(CCc2cccc(C)n2)C(C)=O)cc1 0.0749
CCN(CC)CCCN1CCN(C(=O)c2cccc(-c3noc(C(F)(F)F)n3)c2)CC1 -0.0333
O=C(c1cc2ccccc2o1)N1CCN(Cc2ccc3c(c2)OCO3)CC1 0.212
O=C(C1CCCCC1)N1CC(=O)N2CCc3ccccc3[C@@H]2C1 0.303
COc1ccc(Cl)cc1NC(=O)CN(C)C(=O)c1cnn(-c2ccccc2)n1 -0.154
Cc1ccc(C(=O)Nc2ccc(S(=O)(=O)O)c3cc(S(=O)(=O)O)cc(S(=O)(=O)O)c23)cc1NC(=O)c1cccc(NC(=O)Nc2cccc(C(=O)Nc3cc(C(=O)Nc4ccc(S(=O)(=O)O)c5cc(S(=O)(=O)O)cc(S(=O)(=O)O)c45)ccc3C)c2)c1 0.211
Cc1cc(=O)[nH]c(-n2nc(C)cc2C)n1 0.36
NCC(=O)N1CCn2c(nc(-c3ccccc3)c2Nc2ccc3c(c2)OCO3)C1 0.0553
COc1ccc(C2=NCCN2)cc1-c1cn(-c2cccc(C3=NCCN3)c2)nn1 0.077
N=C(N)c1ccc(OCCCCCOc2ccc(C(=N)N)cc2)cc1 0.291
CCN(CC)S(=O)(=O)c1ccc(C(=O)Nc2cc(C)nn2-c2nc(C)c(C)c(=O)[nH]2)cc1 0.269
